# Measurements: PubChem BioAssay AID1851 (National Center for Advancing Translational Sciences (NCATS), 2009)
# Where “and” joins values, the source holds several entries; their conditions need not be identical. Identical values can stand only once. About 5,800 (36%) of roughly 16,000 compounds were called active. Inconclusive results (about 23%) are left out. The list shows a part of the results. Values without a mark were called inactive. Calls follow the shape of the dose curve; as a rule, active = well fitted curve in the direction sought with a large enough effect; inconclusive = small, poorly fitted or top-dose-only effect, or effect the other way; inactive = no such curve, though single readings can be large or run the other way.
# Molecular target: Cytochrome P450 2C19 (Homo sapiens) (UniProt P33261)
# Sequence (P33261 whole entry, looked up): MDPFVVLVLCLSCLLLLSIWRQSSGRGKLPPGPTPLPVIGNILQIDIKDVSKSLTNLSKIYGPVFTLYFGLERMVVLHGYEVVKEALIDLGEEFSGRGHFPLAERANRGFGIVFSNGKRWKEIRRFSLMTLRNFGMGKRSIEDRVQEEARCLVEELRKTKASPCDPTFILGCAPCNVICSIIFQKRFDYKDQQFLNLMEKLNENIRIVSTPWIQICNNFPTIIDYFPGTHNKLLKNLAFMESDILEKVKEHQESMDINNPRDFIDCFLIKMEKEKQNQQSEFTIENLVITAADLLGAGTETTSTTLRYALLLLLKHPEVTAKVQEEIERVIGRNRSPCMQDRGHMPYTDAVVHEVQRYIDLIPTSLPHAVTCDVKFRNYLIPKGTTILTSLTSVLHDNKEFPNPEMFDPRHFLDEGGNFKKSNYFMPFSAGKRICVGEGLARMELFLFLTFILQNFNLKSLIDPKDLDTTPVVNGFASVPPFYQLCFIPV
# Experiment: Cytochrome panel assay with activity outcomes
# Details: recombinant CYP, pro-luciferin dealkylation, luminescence, p450-cyp2c19; series mostly up to 57.1 µM; activity, negative = inhibition: at the top concentration
# % is scaled to controls: 0 for no effect and ±100 for the full control effect.
Structure (SMILES),"activity, negative = inhibition",AC50
COc1ccc(C(=O)COC(=O)c2ccc(NC(=O)c3ccccc3)cc2)cc1,-6.93%,
CCNc1ncc2nc(-c3ccc(Cl)cc3)c(=O)n(-c3ccccc3)c2n1,1.02%,
c1ccc(CCc2cccnc2)nc1,-11.1% [at 11.4 µM],
O=C(c1cnccn1)N1CCC2(CC1)CN(c1ccccc1)C2,-14.9%,
OCCNc1nc2ccccc2[nH]1,-39.8%,
Cc1ccc(N(Cc2ccc([N+](=O)[O-])cc2)C(=O)c2ccco2)cc1,,10 µM (active)
Cc1cc(C)nc(Nc2ncc(O)n2-c2ccccc2)n1,-17%,
COc1cccc(/C(O)=C2/C(=O)C(=O)N(Cc3cccnc3)C2c2ccco2)c1 (stereo not drawn),,14.1 µM (active)
c1ccc(-c2c3ccccc3nc3[nH]c4ccccc4c23)cc1,,10 µM (active)
CCC(C)(C)N=C(NC#N)Nc1cccnc1,15.9%,
Cc1c(-c2ccc(O)cc2)nn(-c2ccc(O)cc2)c1-c1ccc(OCCN2CCCCC2)cc1,25%,
Cc1ccc(S(=O)(=O)Nc2ccc(=O)n(Cc3ccc(Cl)c(Cl)c3)c2)cc1,,0.158 µM (active)
Cc1cccc(C(=O)NCN2CCN(c3ccccc3C#N)CC2)c1,,inactive
O=C(NCc1ccco1)c1ccccc1NS(=O)(=O)c1ccc(Br)s1,,1.58 µM (active)
N#Cc1ccc(OC(=O)c2ccc(N=C(N)N)cc2)cc1,14.4% [at 11.4 µM],
COC(=O)[C@@H]1CC[C@H](C)[C@@H](c2ccc(C)cc2)N1C(=O)c1ccc(/C=N\OC[C@@H](O)[C@H]2O[C@H]3OC(C)(C)O[C@H]3[C@@H]2O)cc1,,0.631 µM (active)
Cc1ccc(CSC(N)=Nc2ccccc2)cc1C,,2 µM (active)
C/C(CCN1CCCCc2nc(C)c(C)cc21)=N\OC[C@@H](O)COCc1ccco1,11% [at 11.4 µM],
C/C(=N\NC(=O)Cc1ccc(Cl)cc1)c1ccccn1,,5.01 µM (active)
CCCCNC(=S)NNC(=O)CCn1nc(C)c(Br)c1C,,11.2 µM (active)
N#C/C(=C\Nc1ccccn1)C(=O)C1CC1,-23.3% [at 11.4 µM],
c1cncc(-c2cc(NCc3cccs3)ncn2)c1,-32.9%,
COc1cccc(-c2nccc(NCc3cccc(C)c3)n2)c1,,6.31 µM (active)
CCN1C(=O)[C@H]2[C@H]3[C@H](O)[C@H](O)C/C(=N/OC[C@@H](O)COCc4ccco4)[C@@H]3CC[C@@H]2C1=O,29.6% [at 11.4 µM] and 41.4% [at 11.4 µM],

Structure (SMILES),"activity, negative = inhibition",AC50
COc1ccc(-c2nc3cnc(N(C)C)nc3n(C[C@H]3CCCO3)c2=O)cc1,36.9%,
C#C[C@H](N)CCC(=O)O,75.3%,
CCOC(=O)c1ccc(Nc2nc(C(=O)OCC)nc3ccccc23)cc1,,1.41 µM (active)
COc1ccc(NC(=O)CSc2nc(C)c3c(c2C#N)CCCC3)cc1,,1.12 µM (active)
CCC(=O)NC(Nc1sc2c(c1C(=O)OC)CCCC2)(C(F)(F)F)C(F)(F)F,,3.98 µM (active)
CC1CCCC(C)N1C(=O)c1cc(-c2ccc(Cl)c(Cl)c2)on1 (stereo not drawn),,11.2 µM (active)
O=C1CCC(c2ccccc2)(c2ccccc2)CC1,13.2% [at 11.4 µM],
O=C1CC(N2CCOCC2)C(=O)N1c1cccc(Cl)c1 (stereo not drawn),,8.91 µM (active)
CCc1cc2c(nc1CC)CCN(CC/C(C)=N/O[C@@H]1O[C@H](COC(C)=O)[C@H](OC(C)=O)[C@H](OC(C)=O)[C@H]1OC(C)=O)C2,6.45% [at 11.4 µM],
CCOC(=O)C1=C(C)NC2=C(C(=O)C(C(=O)OCC)C(c3ccc(OC)cc3)C2)C1c1ccccn1 (stereo not drawn),,20 µM (active)
CCC(=O)NC(=S)Nc1ccc(NC(=O)COc2ccc(Cl)cc2Cl)cc1,,2.82 µM (active)
CCN(CC)C[C@@H](O)CN1CCCCc2nc(C)c(C)cc21,32.1% [at 11.4 µM],
CC(C)/C(=N/[N+](C)(C)C)c1ccccc1,18.6% [at 11.4 µM],
COc1cc(/C=N/Nc2snc(SC)c2C#N)cc(OC)c1OC,,14.1 µM (active)
CCNc1ncc2nc(CCc3ccccc3)c(=O)n(CCC#N)c2n1,,15.8 µM (active)
COc1ccccc1CN1CC[C@@]2(CCCN(C(=O)c3cccn3C)C2)C1,6.39%,
Cn1c(SCC(=O)c2ccc3c(c2)Cc2ccccc2-3)nnc1-c1ccccc1,,28.2 µM (active)
CCS(=O)(=O)N1CCCC(C(=O)NCCCOC(C)C)C1 (stereo not drawn),-29.1%,
O=C(N/N=C/c1ccc(F)cc1)c1ccc(Br)cc1,-28.4%,
O=C(c1cccc(F)c1)N1CCC2(CC1)CN(c1ccncc1)C2,,3.16 µM (active)
O=C(O)C1(Nc2ccc(Cl)cc2)CCCC1,25.8% [at 11.4 µM],
Cc1ccc(OCCCOc2cccc3cccnc23)cc1C,,1.12 µM (active)
CON1C(=O)C(=O)N(OC)C2CCCCC21 (stereo not drawn),24.9%,
N#Cc1cccc(NC(=O)N2CC[C@@]3(CCCN(C(=O)c4ccncc4)C3)C2)c1,-19.1%,
